PubChem BioAssay AID488890 (Southern Research Specialized Biocontainment Screening …, 2010)
Screen size: about 320,000 compounds; about 1,300 (0.41%) were called active. About 3% were inconclusive and are not listed. The rule behind the calls is not given here. Only a sample is shown. Results with a measured potency or affinity are listed apart.

test: growth inhibition of non-replicating M. tuberculosis (AID 488890); conditions: Mycobacterium tuberculosis non-replicating, at 25 µM, stronger effect = higher value;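 note: plate controls were DMSO cells for no effect and high antibiotic wells for full effect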

Compound	inhibition
COc1ccccc1NC(=O)COC(=O)CCc1ccc(S(=O)(=O)N2CCOCC2)cc1	5.51%
CCCCN1CC(COc2ccccc2)OC1=O (stereo unspecified)	72.5%
COc1ccc(Nc2oc(COc3cccc(C)c3)nc2C#N)cc1	13.3%
CCN(CC)S(=O)(=O)c1ccc(N2CCCC2)c(NC(=O)c2c(-c3ccccc3)noc2C)c1	13.9%
Cc1cccc(C(=O)NCC(=O)OCC(=O)NC2CCCCC2)c1	-3.75%
O=C(NCc1ccncc1)C(=O)NCC1OCCN1S(=O)(=O)c1cc(F)ccc1F (stereo unspecified)	3.82%
Cc1cccc2c(=O)c(C(=O)NCCCN3CCOCC3)c[nH]c12	4.67%
Cc1nnc(SCCn2c(N3CCCCC3)nc3c2c(=O)n(C)c(=O)n3C)s1	7.29%
Cc1cnc(NC(=O)c2ccc3c(c2)OCCO3)s1	12.1%
O=C(Nc1ccc([N+](=O)[O-])cn1)c1ccc2c(c1)OCO2	-8.57%
Cc1ccc(C2(c3noc(CN4CCC(C(=O)N5CCOCC5)CC4)n3)CCCC2)cc1	14.3%
COC(=O)c1oc2ccc(Br)cc2c1NC(=O)CCCN1C(=O)c2ccccc2C1=O	-12.2%
CC(=O)Oc1ccc(C(=O)Nc2cccc(C(=O)NC(C)(C)C)c2)cc1	7.66%
O=C(COc1ccc2c(-c3ccccc3)cc(=O)oc2c1)NCc1ccccn1	7.24%
Cc1nn(-c2ccccc2)c(C)c1CN	6.26%
CC(=O)Nc1ccc(OC(=O)c2ccc(Cl)cc2)cc1	52.1%
CCOc1ccc(C(=O)Oc2ccc(NC(C)=O)cc2)cc1	24.7%
Cc1ccc(N2CC(C(=O)Nc3nnc(SCCC4OCCO4)s3)CC2=O)cc1C (stereo unspecified)	27.4%
CCN(CC(=O)NCc1ccc(F)cc1)C(=O)COc1ccc(C)c(C)c1	28.3%
COc1ccc(C(=O)O)cc1S(=O)(=O)NC(C)C	-0.91%
Oc1ccc(Br)cc1-c1cc(-c2ccc(Cl)cc2)n[nH]1	13.8%
Oc1ccc(Br)cc1-c1cc(-c2ccccc2)n[nH]1	-5.74%
C1=C(CCNCc2ccccc2)CCCC1	-4.9%

Compound	inhibition
O=C(O)c1ccccc1C(=O)NNc1ccc(Cl)cc1Cl	10.7%
Cc1cc(C(=O)N/N=C/c2cccs2)no1	33.9%
O=C(NNC(=O)C1CC1c1ccccc1)c1ccccc1[N+](=O)[O-] (stereo unspecified)	-10.3%
O=C(NC(NNc1ccc([N+](=O)[O-])cc1)(C(F)(F)F)C(F)(F)F)c1ccccc1Cl	6.68%
O=C(NNC(=O)C1CC1c1ccccc1)c1cccc([N+](=O)[O-])c1 (stereo unspecified)	3.57%
O=C(NNc1ccc([N+](=O)[O-])cc1)c1ccco1	69.6%
Cc1cc(C(=O)N/N=C/c2ccc[nH]2)no1	64.3%
NS(=O)(=O)c1ccc(NNC(=O)c2ccccc2C(=O)O)cc1	-12.1%
CN(c1ccccc1)S(=O)(=O)c1ccc(NC(=S)NC(=O)C2CC2)cc1	-18.9%
COc1cc(OC)cc(C(=O)N2CCC(C(=O)c3ccc(F)cc3)CC2)c1	5.91%
CC(C)[C@@H](C(=O)NC1CC1)N1C(=O)N2CCc3c([nH]c4ccccc34)[C@@]2(C)C1=O	21%
CC1CCC(NC(=O)CN2CCN(S(=O)(=O)c3cccs3)CC2)CC1 (stereo unspecified)	1.37%
Cc1nc2c(-c3ccc(F)cc3)c(C)nn2c(N2CCOCC2)c1C	40.1%
O=C(O)CSc1nnc(-c2ccc(Cl)cc2Cl)n1Cc1ccccc1	-8.24%
O=C(NC1CCCCC1)C(c1cccs1)N(C(=O)C(F)(F)F)c1ccccc1 (stereo unspecified)	14.2%
Cc1cc(C(=O)NNc2ccc(F)cc2)no1	57.1%
Cc1cc(C(=O)NNC(=O)Nc2ccc(Cl)cc2)no1	-6.49%
Cc1ccc(C)c(C(=O)CCC(=O)Nc2ccc(F)cc2)c1	40%
CC(C)OCC(O)CS(=O)(=O)Cc1ccccc1 (stereo unspecified)	-5.18%
O=C(c1cccnc1)N1CCC(Oc2ccc(C(=O)N3CCCC(O)C3)cc2)CC1 (stereo unspecified)	-34.2%
CSc1nc(Cl)cc(=O)[nH]1	6.5%
CSc1cc(C)[nH]c(=O)n1	-1.97%
O=C(NCC(c1ccco1)N1CCc2ccccc21)c1ccccc1Br (stereo unspecified)	11.1%

Compound	inhibition
Cc1ccc(Cn2c(NS(=O)(=O)c3ccccc3)nc3ccccc32)cc1	-3.28%
CC(=O)NCCCc1nc2ccccc2n1Cc1ccc(C)cc1	1.78%
CC(=O)NCCc1nc2ccccc2n1Cc1ccc(Cl)cc1	0.72%
O=C(Nc1nc2ccccc2n1Cc1ccc(Cl)cc1)c1ccco1	-7.17%
CC(=O)Nc1ccc(-c2nc3cc(Cl)ccc3o2)cc1	49.8%
CC/C(=N\NC(N)=O)c1c(O)[nH]c(=O)[nH]c1=O	-25.7%
C/C(Cn1nnc([N+](=O)[O-])n1)=N\NC(=O)c1ccc(O)cc1	54.4%
C/C(Cn1nnc([N+](=O)[O-])n1)=N\NC(=O)c1ccc(C)cc1	55.5%
Cc1nc2c(sc3nc4c(cc32)COC(C)(C)C4)c(=O)n1Cc1ccccc1	8.21%
CCNC(=O)OCC12CC3CC(CC(C3)C1)C2	77%
CCCNC(=O)OCCC12CC3CC(CC(C3)C1)C2	69.4%
COc1ccc(Cl)c2sc(N(CCN(C)C)C(=O)CCS(=O)(=O)c3ccc(C)cc3)nc12	26.4%
O=C(NCC1CCCN(C(=O)c2cccnc2)C1)c1ccc(-c2ccccc2)cc1 (stereo unspecified)	-2.83%
O=[N+]([O-])c1ccc(Nc2ccc(Cl)cc2)nc1	16.9%
O=C(O)c1ccc(Nc2ncc([N+](=O)[O-])cc2[N+](=O)[O-])cc1	5.68%
COc1ccc(CCNC(=O)c2ccc(S(=O)(=O)N(C)c3ccccc3)cc2)cc1OC	-1.9%
O=C(CC1CCCC1)Nc1cc(C(F)(F)F)ccc1-n1cncn1	12.3%
c1ccc(Nc2ccccc2Nc2ccccn2)nc1	0.46%
c1ccc(Nc2ccccn2)nc1	3.72%
COc1cc(NC(=O)c2ccc([N+](=O)[O-])o2)ccc1NC(=O)c1ccco1	66.5%
O=C(NCc1cccnc1)c1ccc([N+](=O)[O-])o1	62.8%
Cc1cccc(NC(=O)c2cccc(Cn3cc(Br)c([N+](=O)[O-])n3)c2)c1C	-0.16%
Cc1cccc(NC(=O)COC(=O)c2ccc([N+](=O)[O-])o2)c1C	61.9%

Compound	inhibition
Cc1ccc(CNC(=O)c2ccc(Br)o2)cc1	71.9%
Cc1cccc(NC(=O)c2ccco2)c1C	-14.2%
Cc1ccccc1Cn1nnc(C(=O)Nc2cccc(C)c2C)c1N	26%
COc1ccccc1NC(=O)c1ccc(-c2ccccc2[N+](=O)[O-])o1	25%
O=C(NCc1ccccc1)c1cc[n+](Cc2ccccc2)cc1	-1.18%
Cc1ccc(C(C)(C)NC(=O)C2CCC(=O)N(C3CCCCCC3)C2)cc1 (stereo unspecified)	8.48%
Cc1ccccc1CC(=O)N1CCN(S(=O)(=O)c2cccs2)CC1	-18.2%
O=C(Cc1ccccc1)NC(c1ccco1)c1c(O)ccc2ccccc12 (stereo unspecified)	11.6%
O=C(NCc1ccccc1)C1=C[C@@H](c2csc3ccccc23)C[C@@H](OCCCCO)O1	-6.19%
NC(=O)c1cc(S(=O)(=O)N2CC=C(c3ccccc3)CC2)cs1	-1.59%
N#CCc1ccc(NC(=O)CSc2nnc(C3CC3)n2C2CC2)cc1	-7.07%
CC(=O)OCC(=O)Nc1ccc(SC(F)F)cc1	-17.3%
COc1ccc(CNC(=O)N2CCN(c3cccc(C)c3C)CC2)cc1OC	47.1%
Cc1ccc2nc(-c3ccncc3)cc(C(=O)N3CCC4(CC3)OCCO4)c2c1	8.38%
O=C(CSc1ncn(-c2ccccc2)n1)Nc1nccs1	12.5%
Cc1cc(OC2CCCCC2)nc(-c2ccccc2O)n1	0.01%
C=C1CCC[C@]2(C)C[C@H]3OC(=O)C(CNC(CC)CO)[C@H]3CC12 (stereo partly specified)	34.3%
O=C(Nc1nccs1)c1ccc(N2C(=O)C3CCCCC3C2=O)cc1 (stereo unspecified)	6.17%
O=C(NC12CC3CC(CC(C3)C1)C2)c1ccc(-c2ccc(Cl)cc2)o1	64.3%
O=C(Nc1cccc(NC(=O)c2ccccc2Cl)c1)c1ccc([N+](=O)[O-])o1	8.06%
Cc1c([N+](=O)[O-])cc(C(=O)Nc2ccc(Cc3ccncc3)cc2)cc1[N+](=O)[O-]	59.9%
Cc1ccc(C(=O)Nc2cccc3ccccc23)o1	26.4%
O=C(Nc1ccc(Cc2ccncc2)cc1)c1ccc(Br)o1	-2.73%

Compound	inhibition
Cc1cc(C)nc(NC(=O)c2ccc([N+](=O)[O-])o2)n1	70.5%
O=C(NC12CC3CC(CC(C3)C1)C2)c1ccc([N+](=O)[O-])cc1	74.3%
O=C(COC(=O)c1ccc([N+](=O)[O-])o1)Nc1cccc2ccccc12	71.3%
O=C(NCCCN1CCN(CCCNC(=O)c2cccc(Cl)c2)CC1)c1cccc(Cl)c1	43.3%
CCOc1ccc(NC(=O)CN(C)C(=O)c2ccc(C)o2)cc1OCC	-1.16%
Cc1ccc(-c2cc(C(=O)Nc3cccnc3)[nH]n2)c(O)c1C	3.48%
CC(C)NC(=O)CCn1nc(-c2ccc(Cl)cc2)c2ccccc2c1=O	10%
FC(F)(F)c1cc(-c2ccco2)nc(N2CCN(c3ccccc3)CC2)n1	-1.1%
O=C(CCNC(=O)c1ccc(Br)cc1)NCc1ccco1	6.14%
CC(=O)c1cccc(S(=O)(=O)NCCC(=O)O)c1	-0.2%
Cc1cc(C)c2nc(NC(=O)c3ccc([N+](=O)[O-])o3)sc2c1	62.3%
O=C(Nc1ccccc1N1CCOCC1)c1ccc([N+](=O)[O-])o1	67.3%
CN1CCN(c2ccccc2NC(=O)c2ccc([N+](=O)[O-])o2)CC1	44.3%
NS(=O)(=O)c1ccc(O)c(NC(=O)c2ccc([N+](=O)[O-])o2)c1	76.7%
CCn1ncc(Br)c1C(=O)Nc1cc(C)cc(C)c1	-11%
C=C1CCC2[C@](C)(CO)[C@H](O)CC[C@@]2(C)[C@@H]1/C=C/C1=CCOC1=O (stereo partly specified)	-9.71%
CC(C)c1ccc(C(C(=O)NC2CCCC2)N(C(=O)CNC(=O)c2ccco2)c2cccnc2)cc1 (stereo unspecified)	-5.98%
O=C(NS(=O)(=O)Nc1ccccc1)C1=C(N2CCCC2)COC1=O	12.7%
CCOC(=O)N1CCN(C(=O)CSc2nc3c([nH]c4ccccc43)c(=O)n2CCOC)CC1	-12.8%
